Reference: PubChem BioAssay AID1347165 (National Center for Advancing Translational Sciences (NCATS), 2019)
Among all 220,000 compounds or so, about 5,700 (2.6%) were called active. Another 18% or so got no clear call; they are omitted. Calls follow the shape of the dose curve; as a rule, active = well fitted inhibition curve with a large enough effect; inconclusive = small, poorly fitted or top-dose-only effect; inactive = no such curve, though single readings can be large or run the other way. What follows is part of a selection rich in actives, with near analogues and random picks from the rest. Entries that show only a call come without a potency.

molecular target: Lysine-specific demethylase 5B (Homo sapiens) (UniProt Q9UGL1); assay: Primary screen for KDM5B Histone Demethylases FDH-coupled qHTS; details: FDH-coupled NADH fluorescence (FDH is formaldehyde dehydrogenase); series mostly up to 57.7 µM; also: nearly all actives have a fitted effect of over 70% in size
Sequence (Q9UGL1 whole entry, looked up): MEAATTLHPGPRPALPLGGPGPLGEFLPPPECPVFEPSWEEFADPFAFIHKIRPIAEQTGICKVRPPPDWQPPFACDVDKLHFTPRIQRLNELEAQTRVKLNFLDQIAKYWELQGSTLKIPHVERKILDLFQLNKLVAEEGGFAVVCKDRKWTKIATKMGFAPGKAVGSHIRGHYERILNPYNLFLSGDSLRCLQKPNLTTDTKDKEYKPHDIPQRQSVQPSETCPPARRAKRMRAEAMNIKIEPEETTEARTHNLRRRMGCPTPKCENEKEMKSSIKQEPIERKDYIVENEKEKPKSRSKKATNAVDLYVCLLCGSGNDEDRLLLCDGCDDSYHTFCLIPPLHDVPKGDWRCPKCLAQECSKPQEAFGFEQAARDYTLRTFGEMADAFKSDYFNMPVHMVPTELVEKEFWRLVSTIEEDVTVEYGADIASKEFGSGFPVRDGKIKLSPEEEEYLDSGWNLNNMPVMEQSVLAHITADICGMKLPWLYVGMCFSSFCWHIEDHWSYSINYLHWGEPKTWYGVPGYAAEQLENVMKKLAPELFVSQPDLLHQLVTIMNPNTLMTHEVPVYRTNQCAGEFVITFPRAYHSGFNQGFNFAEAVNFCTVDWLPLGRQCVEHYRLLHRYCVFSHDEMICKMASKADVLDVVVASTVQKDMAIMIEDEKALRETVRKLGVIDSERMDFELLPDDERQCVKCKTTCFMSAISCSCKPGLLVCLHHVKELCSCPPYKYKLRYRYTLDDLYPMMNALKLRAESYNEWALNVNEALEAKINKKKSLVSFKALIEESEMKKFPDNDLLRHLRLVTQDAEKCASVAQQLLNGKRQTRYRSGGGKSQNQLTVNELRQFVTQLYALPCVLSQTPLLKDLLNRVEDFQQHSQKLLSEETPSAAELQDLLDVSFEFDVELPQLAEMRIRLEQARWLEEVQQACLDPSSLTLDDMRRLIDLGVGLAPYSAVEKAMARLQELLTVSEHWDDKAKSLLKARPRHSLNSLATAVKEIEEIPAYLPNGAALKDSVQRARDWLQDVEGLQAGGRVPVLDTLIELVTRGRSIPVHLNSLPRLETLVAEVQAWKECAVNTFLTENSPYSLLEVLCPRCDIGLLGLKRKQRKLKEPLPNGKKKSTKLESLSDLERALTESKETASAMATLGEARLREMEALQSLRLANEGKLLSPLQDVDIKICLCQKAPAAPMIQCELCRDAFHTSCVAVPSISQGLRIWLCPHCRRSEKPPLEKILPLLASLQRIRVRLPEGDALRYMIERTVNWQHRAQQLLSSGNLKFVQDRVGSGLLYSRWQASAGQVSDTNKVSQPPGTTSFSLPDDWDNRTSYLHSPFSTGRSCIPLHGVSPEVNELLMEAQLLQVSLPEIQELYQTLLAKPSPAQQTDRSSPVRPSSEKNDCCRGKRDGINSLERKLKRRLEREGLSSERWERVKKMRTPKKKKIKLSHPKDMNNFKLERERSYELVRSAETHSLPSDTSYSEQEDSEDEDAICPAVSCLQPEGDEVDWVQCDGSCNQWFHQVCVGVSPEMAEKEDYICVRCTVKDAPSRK
In short: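 Measured: NADH fluorescence change, 30 min, RT. System: KDM5BΔAP 200 nM final, H3K4me3 peptide, α-KG, Fe(II), ascorbate, NAD⁺ plus FDH, pH 7.5 HEPES. Compounds: titrated, 10 min pre-incubation with enzyme.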
Potency is read from the fitted curve at half-maximal effect.

Row | SMILES | Potency
1 | O=C1CC(c2ccc(C(F)(F)F)cc2)c2sc(C(=O)O)c(-c3ccccc3)c2N1 (stereo unspecified) | inactive
2 | COc1ccccc1-c1[nH]nc2ncc(-c3cccc(CO)c3)nc12 | 39.8 µM (active)
3 | CC(C)NC(=O)c1ccccc1NC(=O)C(Cl)Cl | inactive
4 | Cc1cccc(NC(=O)CSCC(=O)Nc2nnc(C3CC3)s2)c1 | inactive
5 | Cc1nc2ccc(C(=O)NCCCOCC3CC3)cc2nc1C | inactive
6 | Cc1ccccc1CN1Cc2nc(NCc3ccncc3)ccc2OCC1=O | 35.5 µM (active)
7 | COCc1nc(CCNC(=O)CCc2ccccc2)no1 | inactive
8 | CCNC(=O)Nc1ccc(S(=O)(=O)Nc2cnc(C)nc2C)cc1 | inactive
9 | O=C(O)COc1ccc2c(=O)c(Oc3ccc(Cl)cc3)coc2c1 | inactive
10 | N#Cc1ccc(OCC(O)CNCCC2=CCCCC2)cc1 (stereo unspecified) | inactive
11 | Cc1ccc(-n2nnnc2SCc2nc3ccsc3c(=O)[nH]2)c(C)c1 | inactive
12 | Cc1sc(NCCC(C)C)nc1-c1ccc(NS(C)(=O)=O)cc1 | inactive
13 | COc1ccc(C(=O)N[C@H](c2cnn(C)c2)C2CC(O)C2)c(F)c1F (stereo partly specified) | inactive
14 | Cc1noc(-c2cccc(OC3CN(C(=O)NCCc4ccccc4)C3)c2)n1 | inactive
15 | CC(NC(=O)/C=C/c1ccsc1)C1CCCO1 (stereo unspecified) | inactive
16 | O=C1NC[C@@H](CCC(=O)N2CCN(c3ccccn3)CC2)N2C[C@@H](NCc3ccccc3)C[C@@H]12 | 31.6 µM (active)
17 | CN(c1ccccc1)c1cc(=O)c2ccnc(-c3ccc(CO)cc3)c2o1 | inactive
18 | CC(C)c1nccn1CCCNc1nc(-c2ccncc2)nc2c1cnn2C | 22.4 µM (active)
19 | O=C1NC2(CCN(C(=O)c3ccccc3)C2)COc2ccccc21 (stereo unspecified) | inactive
20 | Cc1cc(Cl)cc(SCC(=O)O)c1Cl | inactive
21 | Cc1cccnc1C(=O)N[C@@H]1CN(c2ncccn2)C[C@H]1CO | 20 µM (active)
22 | COc1ccc(NC(=O)CN(C)c2nc(CN3CCOCC3)nc3sc(C)c(C)c23)cc1 | inactive
23 | Cc1nn2c(c1-c1ccccc1C(C)C)N(C(=O)c1cccc(C#N)c1)CCC2 | inactive

Row | SMILES | Potency
24 | CCC(C)c1ccc(-n2c(SCC(=O)N3CCC3)nc3ccccc3c2=O)cc1 (stereo unspecified) | inactive
25 | CC(C)(C)Sc1ccc2nn(CC(=O)NCc3ccccc3Cl)c(=O)n2n1 | inactive
26 | Cc1ccc2c(Cn3cc(S(=O)(=O)N(C)C)ccc3=O)cc(=O)oc2c1 | inactive
27 | N#Cc1cccc(NC(=O)CSc2ccccc2C(=O)Nc2ccc3c(c2)OCCCO3)c1 | inactive
28 | O=C(NCC(=O)N1CCCC(C(F)(F)F)C1)c1ccccc1F (stereo unspecified) | inactive
29 | Cc1nn2c(c1-c1ccccc1-c1ccccc1)N(C(=O)CN1CCOCC1)CCC2 | inactive
30 | O=C(O)c1ccc2oc(-c3cccc(Cl)c3)nc2c1 | inactive
31 | N#CC1=C(N)Oc2n[nH]c(-c3ccc4c(c3)OCO4)c2C1c1cccc(O)c1 (stereo unspecified) | inactive
32 | COc1ccc(CC(=O)NC[C@@H]2C=C(C)[C@H](Cc3nc4ccncc4[nH]3)C[C@H]2C(C)C)cc1 | inactive
33 | c1csc(CNCC2CCNCC2)c1 | inactive
34 | COc1ccccc1C(=O)N1CCCC2(C1)Nc1cccnc1NC2=NCc1ccccc1 (stereo unspecified) | 28.2 µM (active)
35 | O=C(Cc1ccc(F)cc1)NC1CCN(c2cc(-c3ccc(Cl)cc3)[nH]n2)CC1 | inactive
36 | CN(C)C[C@@H]1CN(C)C[C@H]1NC(=O)c1cc2ccccc2[nH]1 | 25.1 µM (active)
37 | CCOc1ccccc1NC(=O)Cn1nnc(C(=O)NCc2cccs2)c1N | inactive
38 | Cc1ccc(Nc2cc(C)nc3c(C)c(C)cc([N+](=O)[O-])c23)c(C)c1 | inactive
39 | Cc1cc(C)cc(NC(=O)N(C)Cc2ccccc2)c1 | inactive
40 | COc1ccccc1C(=O)N1CCC2(CCC(=O)N(Cc3ccccc3)CC2)CC1 | inactive
41 | CCC(C(=O)Nc1ccc(F)cc1F)n1nc(-c2ccc(C)cc2)ccc1=O (stereo unspecified) | inactive
42 | O=C(NCc1ccc(Cl)cc1)c1cccn2nccc12 | 35.5 µM (active)
43 | O=C(NCc1ccnc2[nH]ccc12)c1ccc(F)cc1 | 35.5 µM (active)
44 | O=C(c1ccc2cc[nH]c2n1)N1CCOCC1 | 126 µM (active)
45 | CCCCCOC(=O)COc1ccc2c(=O)c(Oc3cccc(C)c3)c(C(F)(F)F)oc2c1 | inactive
46 | C=CCCC(CN1CCCC1)Oc1cncc(C(=O)N2CCCC2)n1 (stereo unspecified) | 8.91 µM (active)

Row | SMILES | Potency
47 | N#Cc1c(N)n[nH]c1CCCNc1ncnc2c1oc1ccccc12 | inactive
48 | CN(C)c1ccc(C(=O)/C=C/c2ccncc2)cc1 | inactive
49 | O=C(CN1N=C(c2ccccc2F)c2cc(Cl)ccc2S1(=O)=O)Nc1cc(F)ccc1F | inactive
50 | Cn1c(CCN2CCCCC2)nc2cc(NC(=O)c3ccccc3Cl)ccc21 | inactive
51 | O=C(CSc1nc2ccccc2s1)Nc1ccc2c(c1)CCC2 | inactive
52 | CCn1cnnc1CC1CCN(C(=O)C2CCN(Cc3nc(-c4cccc(C)c4)oc3C)CC2)CC1 | inactive
53 | c1cc(-c2ccsc2)n2nc(C3CCCO3)nc2n1 (stereo unspecified) | 25.1 µM (active)
54 | CCC(C)NC(=O)c1ccc(NC(=O)CC2SC(N3CCCCC3)=NC2=O)cc1 (stereo unspecified) | inactive
55 | COC1CN(c2cccc(F)c2)C12CCN(C1CCOCC1)CC2 (stereo unspecified) | inactive
56 | CCc1c(C)sc(NC(=O)c2cccc(Br)c2)c1C#N | inactive
57 | COc1ccc2c(COC(=O)c3cc4ccccc4cc3O)cc(=O)oc2c1 | inactive
58 | O=[S+]([O-])(Nc1cccnc1)c1ccc2c(c1)OCCN(Cc1cscn1)C2 | 35.5 µM (active)
59 | COCCn1c(C)cnc1CC1CCN(C(=O)c2ccc(OC)cc2OC)CC1 | inactive
60 | Cn1c(COc2ccccc2Cl)nnc1SCCn1cccn1 | inactive
61 | CCc1ccc(C(=O)Nc2ccccc2O)o1 | inactive
62 | CCCCN(CCCC)c1cccc(-c2cccc(N(CCCC)CCCC)c2)c1 | inactive
63 | CCc1ccc(N(CC)C(=O)C(=O)c2c[nH]c3ccccc23)cc1 | inactive
64 | O=c1cc(-c2ccccn2)oc2c(-c3ccccc3F)nccc12 | 17.8 µM (active)
65 | CC(=O)Nc1cc(C(=O)NCc2ccc(F)cc2)ccc1Sc1ccc(F)cc1 | inactive
66 | O=C(O)C(c1c[nH]c2ccc(Cl)cc12)N1CCCN(c2ccc(C(F)(F)F)cn2)CC1 (stereo unspecified) | inactive
67 | COc1ccccc1-c1cn(C)c(=O)n2cc(COc3ccc(C(=O)O)cc3)nc12 | inactive
68 | CCn1ccc2cc(S(=O)(=O)N3CCC(C(=O)NCC4CCCO4)CC3)ccc21 (stereo unspecified) | inactive
69 | CC(=O)Oc1ccc(C(=O)Nc2ccc(O)c(-c3nc4ccccc4o3)c2)cc1 | inactive

Row | SMILES | Potency
70 | CCC(=O)c1ccc(OC(=O)c2nn(C(C)C)c(=O)c3ccccc23)cc1 | inactive
71 | COC(=O)c1cccc(NC(=O)N2CCc3c(nc4cc(-c5ccccc5)[nH]n4c3=O)C2)c1 | 11.2 µM (active)
72 | CCCCCCCCOc1ccc(C(=O)c2ccccc2O)c(O)c1 | inactive
73 | COc1ccc(CNC(=O)c2ccc3c(c2)nc2n3CCOC2)c(OC)c1 | inactive
74 | CN(C)C(=O)c1cc(-c2cccc(C(F)(F)F)c2)c2nncn2n1 | 100 µM (active)
75 | Cc1nc2cc(C(=O)Nc3ccc(N(C)C)cc3)ccc2n1-c1ccccc1 | inactive
76 | Cc1ccc(F)cc1S(=O)(=O)N1CCC(c2nc3ccccc3s2)CC1 | inactive
77 | COc1ccccc1C(=O)N1CCC2(C1)C(=NC1CCCCC1)NC(=O)N2c1cccnc1 (stereo unspecified) | inactive
78 | CCCS(=O)(=O)N1CCC(Cc2nc(-c3cccnc3)n[nH]2)C1 (stereo unspecified) | inactive
79 | COc1ccc(C(=O)N[C@H]2C[C@@H]3CC[C@H]2C3)cc1 | inactive
80 | Cc1ccc(CNC(=O)c2c(O)nc3c(C)cccn3c2=O)cc1 | inactive
81 | O=C(NCCc1noc(-c2ccccc2)n1)C1CC1 | inactive
82 | Cc1ncc(CO)c2cc(-c3nc(-c4ccccc4F)no3)c(=O)oc12 | inactive
83 | O=S(=O)(c1ccccc1Cl)N1CCN(C/C=C/c2ccccc2)CC1 | inactive
84 | COc1ccc(-c2nc3ccc(C(=O)NCc4ccc(C)cc4)cc3nc2-c2ccc(OC)cc2)cc1 | inactive
85 | O=C(Nc1ccc(-c2nnc3n2CCCC3)cc1)c1ccccn1 | inactive
86 | Cc1ccc(OCC(O)Cn2cnc3sccc3c2=O)c(C)c1 (stereo unspecified) | inactive
87 | c1coc(-c2nc(-c3cccs3)no2)c1 | inactive
88 | Cc1cc(CNC(=O)c2ccc(-c3ccccc3Cl)o2)n(C)n1 | 20 µM (active)
89 | CCOC(=O)C1CCN(C(=O)c2cccc(S(=O)(=O)N(CC)c3ccccc3)c2)CC1 | inactive
90 | O=C(Nc1ccc2oc(=O)ccc2c1)c1cccc2ccccc12 | inactive
91 | O=C(NCc1nnc2c(-c3nc(C4CC4)no3)cccn12)c1cccnc1 | 25.1 µM (active)
92 | COc1ccc(Nc2cc(Cl)ccc2C(=O)O)cn1 | inactive

Row | SMILES | Potency
93 | Cc1nn(-c2ccccc2)c(C)c1[C@@H]1C=C[C@@H](NC(=O)c2ccc3c(c2)OCO3)C1 | inactive
94 | Cc1ccc(C)c(C(NC(=O)c2ccccc2C)c2cccnc2)c1 (stereo unspecified) | inactive
95 | Cc1csc(CNC(=O)N(C)Cc2ccc3c(c2)OCCO3)n1 | inactive
96 | O=C(NC1CCN(Cc2ccc(F)c(F)c2)CC1)c1ccc2nccn2c1 | 28.2 µM (active)
97 | COc1ccc(C(C)=O)cc1CN1CCN(C/C=C/c2ccccc2)CC1 | inactive
98 | Cc1cccc(-c2cccc(NC(=O)C3CCCN(C(=O)CC(F)(F)F)C3)c2)c1 (stereo unspecified) | inactive
99 | Cc1nnc([C@H]2CCN(Cc3ccc(F)cc3)C2)o1 | inactive
100 | COc1cccc(-c2ccnc3nc(Cc4cc(F)cc(F)c4)nn23)c1 | 25.1 µM (active)
101 | COc1ccc(OCC2(C)COc3ccc(C(=O)Nc4cccnc4)cc3N2)cc1 (stereo unspecified) | 31.6 µM (active)
102 | COc1ccc(C)cc1CN1CCN(C(=O)Nc2cccc(C)c2)CC1 | inactive
103 | CC1CCC(NC(=O)CCCc2ccccc2)CC1 (stereo unspecified) | inactive
104 | CC(C(=O)N1CCc2ccccc21)N(C)CC(=O)Nc1ccc(F)cc1 (stereo unspecified) | inactive
105 | CCCCN1C(=O)NC(c2ccc(OC)cc2)C2=C1COC2=O (stereo unspecified) | inactive
106 | O=C(c1cccc(Cl)c1)N1CCc2nc(C3CC3)nc(-c3ccc(Cl)cc3)c2C1 | inactive
107 | Cc1nc(-c2ccccc2)n(CC(=O)NCc2ccc(F)cc2)c(=O)c1CCO | inactive
108 | CSc1ccc(CCNc2nc(-c3ccccc3F)no2)cc1 | inactive
109 | Cn1c(=O)c2c(ncn2CCC(=O)Nc2ccc(F)cc2F)n(C)c1=O | inactive
110 | O=C(Nc1ccc(Cl)cc1)C1CCN(C(=O)c2ncn3c2COC(c2ccc(F)cc2)C3)CC1 (stereo unspecified) | inactive
111 | CN1C[C@]2(C=C3CCCCC3n3c(=O)n(-c4ccccc4)c(=O)n32)N=C1NC(=O)c1ccccc1 (stereo partly specified) | inactive
